# Measurements: PubChem BioAssay AID1159580 (chemical genetic matrix, 2015)
# The campaign covered roughly 5,500 compounds. About 2,000 (36%) were called active. Not shown: some 18% with an inconclusive outcome. This is one part of the list. Unmarked numbers belong to inactive results. Cut-off read from the data, not from the text of the source: active = normalized growth mostly below about 0.91 (no sharp cut-off); inconclusive = no clear call, values can overlap the other calls; inactive = mostly above about 0.92.
# Assay: chemical genetic growth profiling, strain panel (AID 1159580);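 note: tested at 20 µM; growth read once vehicle control cultures reached saturation at 30 °C; 1 = growth at the plate median or of vehicle wells; lower values mean less growth of the strain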
# Details: growth OD
smiles,measurement,setting,value
Cc1cc(O)c2c(c1O)C(=O)c1c(O)cc(C)c(O)c1C2=O,normalized growth,"S. cerevisiae deletion strains, locus YJR075W, strain HOC1, stronger effect = lower value",1.01
same,normalized growth,"S. cerevisiae deletion strains, locus YKL009W, strain mrt4, stronger effect = lower value",1.05
same,normalized growth,"S. cerevisiae deletion strains, locus YKL068W, stronger effect = lower value",0.995
same,normalized growth,"S. cerevisiae deletion strains, locus YKL085W, strain MDH1 (second series), stronger effect = lower value",1.01
same,normalized growth,"S. cerevisiae deletion strains, locus YKL085W, strain MDH1, stronger effect = lower value",1.01
same,normalized growth,"S. cerevisiae deletion strains, locus YKL160W, strain elf1, stronger effect = lower value",0.985
same,normalized growth,"S. cerevisiae deletion strains, locus YKL190W, strain CNB1, stronger effect = lower value",0.984
same,normalized growth,"S. cerevisiae deletion strains, locus YKR001C, strain vps1, stronger effect = lower value",0.971
same,normalized growth,"S. cerevisiae deletion strains, locus YKR026C, strain gcn3, stronger effect = lower value",0.979
same,normalized growth,"S. cerevisiae deletion strains, locus YKR091W, strain srl3, stronger effect = lower value",0.968
same,normalized growth,"S. cerevisiae deletion strains, locus YLL001W, strain dnm1, stronger effect = lower value",0.966
same,normalized growth,"S. cerevisiae deletion strains, locus YLL026W, stronger effect = lower value",0.988
same,normalized growth,"S. cerevisiae deletion strains, locus YLL041C, strain sdh2, stronger effect = lower value",0.981
same,normalized growth,"S. cerevisiae deletion strains, locus YLR027C, strain aat2, stronger effect = lower value",0.966
same,normalized growth,"S. cerevisiae deletion strains, locus YLR039C, strain RIC1, stronger effect = lower value",0.635 (active)
same,normalized growth,"S. cerevisiae deletion strains, locus YLR058C, strain SHM2, stronger effect = lower value",0.93
same,normalized growth,"S. cerevisiae deletion strains, locus YLR102C, strain apc9, stronger effect = lower value",0.999
same,normalized growth,"S. cerevisiae deletion strains, locus YLR113W, strain HOG1, stronger effect = lower value",1.03
same,normalized growth,"S. cerevisiae deletion strains, locus YLR221C, strain rsa3, stronger effect = lower value",0.948
same,normalized growth,"S. cerevisiae deletion strains, locus YLR258W, strain gsy2, stronger effect = lower value",0.977
same,normalized growth,"S. cerevisiae deletion strains, locus YLR262C, strain YPT6 (second series), stronger effect = lower value",0.887
same,normalized growth,"S. cerevisiae deletion strains, locus YLR262C, strain YPT6, stronger effect = lower value",0.675
same,normalized growth,"S. cerevisiae deletion strains, locus YLR268W, strain sec22, stronger effect = lower value",0.964
same,normalized growth,"S. cerevisiae deletion strains, locus YLR320W, strain mms22, stronger effect = lower value",0.965
same,normalized growth,"S. cerevisiae deletion strains, locus YLR330W, strain CHS5, stronger effect = lower value",0.956
same,normalized growth,"S. cerevisiae deletion strains, locus YLR342W, strain FKS1 (second series), stronger effect = lower value",0.981
same,normalized growth,"S. cerevisiae deletion strains, locus YLR342W, strain FKS1, stronger effect = lower value",0.98
same,normalized growth,"S. cerevisiae deletion strains, locus YLR357W, strain rsc2, stronger effect = lower value",0.976
same,normalized growth,"S. cerevisiae deletion strains, locus YLR370C, strain arc18, stronger effect = lower value",0.987
same,normalized growth,"S. cerevisiae deletion strains, locus YLR371W, strain rom2, stronger effect = lower value",1
same,normalized growth,"S. cerevisiae deletion strains, locus YLR384C, strain iki3, stronger effect = lower value",0.962
same,normalized growth,"S. cerevisiae deletion strains, locus YLR418C, strain cdc73, stronger effect = lower value",1.02
same,normalized growth,"S. cerevisiae deletion strains, locus YML016C, strain PPZ1, stronger effect = lower value",0.958
same,normalized growth,"S. cerevisiae deletion strains, locus YML032C, strain rad52, stronger effect = lower value",0.974
same,normalized growth,"S. cerevisiae deletion strains, locus YML120C, strain ndi1, stronger effect = lower value",0.912 (active)
same,normalized growth,"S. cerevisiae deletion strains, locus YML124C, strain tub3, stronger effect = lower value",0.997
same,normalized growth,"S. cerevisiae deletion strains, locus YMR058W, strain fet3, stronger effect = lower value",0.923
same,normalized growth,"S. cerevisiae deletion strains, locus YMR078C, strain ctf18, stronger effect = lower value",0.981
same,normalized growth,"S. cerevisiae deletion strains, locus YMR125W, strain sto1, stronger effect = lower value",0.99
same,normalized growth,"S. cerevisiae deletion strains, locus YMR129W, stronger effect = lower value",0.981
same,normalized growth,"S. cerevisiae deletion strains, locus YMR205C, strain PFK2, stronger effect = lower value",0.993
same,normalized growth,"S. cerevisiae deletion strains, locus YMR223W, strain ubp8, stronger effect = lower value",0.989
same,normalized growth,"S. cerevisiae deletion strains, locus YMR231W, strain pep5, stronger effect = lower value",0.959
same,normalized growth,"S. cerevisiae deletion strains, locus YMR263W, strain SAP30, stronger effect = lower value",1.01
same,normalized growth,"S. cerevisiae deletion strains, locus YMR307W, strain GAS1, stronger effect = lower value",0.778
same,normalized growth,"S. cerevisiae deletion strains, locus YNL067W, strain RPL9B, stronger effect = lower value",0.991
same,normalized growth,"S. cerevisiae deletion strains, locus YNL071W, strain lat1, stronger effect = lower value",0.984
same,normalized growth,"S. cerevisiae deletion strains, locus YNL128W, strain TEP1, stronger effect = lower value",0.96
same,normalized growth,"S. cerevisiae deletion strains, locus YNL153C, strain GIM3, stronger effect = lower value",0.965
same,normalized growth,"S. cerevisiae deletion strains, locus YNL183C, strain NPR1, stronger effect = lower value",0.951
same,normalized growth,"S. cerevisiae deletion strains, locus YNL209W, strain ssb2, stronger effect = lower value",0.969
same,normalized growth,"S. cerevisiae deletion strains, locus YNL233W, strain BNI4, stronger effect = lower value",0.982
same,normalized growth,"S. cerevisiae deletion strains, locus YNL248C, strain rpa49, stronger effect = lower value",0.95
same,normalized growth,"S. cerevisiae deletion strains, locus YNL250W, strain rad50, stronger effect = lower value",0.974
same,normalized growth,"S. cerevisiae deletion strains, locus YNL271C, strain bni1, stronger effect = lower value",0.987
same,normalized growth,"S. cerevisiae deletion strains, locus YNL298W, strain CLA4, stronger effect = lower value",0.98
same,normalized growth,"S. cerevisiae deletion strains, locus YNL307C, strain MCK1, stronger effect = lower value",1.01
same,normalized growth,"S. cerevisiae deletion strains, locus YNL322C, strain KRE1 (second series), stronger effect = lower value",0.944
same,normalized growth,"S. cerevisiae deletion strains, locus YNL322C, strain KRE1, stronger effect = lower value",0.984
same,normalized growth,"S. cerevisiae deletion strains, locus YNR049C, strain mso1, stronger effect = lower value",0.965
same,normalized growth,"S. cerevisiae deletion strains, locus YNR052C, strain pop2, stronger effect = lower value",0.98
same,normalized growth,"S. cerevisiae deletion strains, locus YOL006C, strain TOP1, stronger effect = lower value",0.491 (active)
same,normalized growth,"S. cerevisiae deletion strains, locus YOL012C, strain htz1",1.11
same,normalized growth,"S. cerevisiae deletion strains, locus YOL147C, strain pex11, stronger effect = lower value",1
same,normalized growth,"S. cerevisiae deletion strains, locus YOR001W, strain rrp6, stronger effect = lower value",0.962
same,normalized growth,"S. cerevisiae deletion strains, locus YOR061W, strain CKA2, stronger effect = lower value",0.934
same,normalized growth,"S. cerevisiae deletion strains, locus YOR069W, strain VPS5, stronger effect = lower value",0.975
same,normalized growth,"S. cerevisiae deletion strains, locus YOR070C, strain gyp1, stronger effect = lower value",0.972
same,normalized growth,"S. cerevisiae deletion strains, locus YOR080W, strain dia2, stronger effect = lower value",0.974
same,normalized growth,"S. cerevisiae deletion strains, locus YOR083W, strain WHI5, stronger effect = lower value",0.964
same,normalized growth,"S. cerevisiae deletion strains, locus YOR106W, strain vam3, stronger effect = lower value",0.937
same,normalized growth,"S. cerevisiae deletion strains, locus YOR136W, strain idh2, stronger effect = lower value",1.01
same,normalized growth,"S. cerevisiae deletion strains, locus YOR144C, strain elg1, stronger effect = lower value",0.988
same,normalized growth,"S. cerevisiae deletion strains, locus YOR184W, strain ser1, stronger effect = lower value",1.02
same,normalized growth,"S. cerevisiae deletion strains, locus YOR231W, strain MKK1, stronger effect = lower value",0.996
same,normalized growth,"S. cerevisiae deletion strains, locus YOR265W, strain rbl2, stronger effect = lower value",0.971
same,normalized growth,"S. cerevisiae deletion strains, locus YOR270C, strain vph1, stronger effect = lower value",0.841
same,normalized growth,"S. cerevisiae deletion strains, locus YOR290C, strain snf2, stronger effect = lower value",0.914
same,normalized growth,"S. cerevisiae deletion strains, locus YOR316C, strain cot1, stronger effect = lower value",0.997
same,normalized growth,"S. cerevisiae deletion strains, locus YPL051W, strain arl3, stronger effect = lower value",0.953
same,normalized growth,"S. cerevisiae deletion strains, locus YPL055C, strain LGE1, stronger effect = lower value",1.01
same,normalized growth,"S. cerevisiae deletion strains, locus YPL078C, strain atp4, stronger effect = lower value",0.982
same,normalized growth,"S. cerevisiae deletion strains, locus YPL106C, strain sse1, stronger effect = lower value",0.953
same,normalized growth,"S. cerevisiae deletion strains, locus YPL240C, strain hsp82, stronger effect = lower value",0.98
same,normalized growth,"S. cerevisiae deletion strains, locus YPL241C, strain CIN2, stronger effect = lower value",0.995
same,normalized growth,"S. cerevisiae deletion strains, locus YPL256C, strain CLN2, stronger effect = lower value",0.993
same,normalized growth,"S. cerevisiae deletion strains, locus YPR119W, strain clb2, stronger effect = lower value",0.986
same,normalized growth,"S. cerevisiae deletion strains, locus YPR141C, strain kar3, stronger effect = lower value",0.978
same,normalized growth,"S. cerevisiae deletion strains, locus YPR163C, strain tif3, stronger effect = lower value",1
same,normalized growth,"S. cerevisiae deletion strains, locus YPR167C, strain met16, stronger effect = lower value",0.989
same,normalized growth,"S. cerevisiae deletion strains, strain wtn01, stronger effect = lower value",0.998
same,normalized growth,"S. cerevisiae strains, strain wild type, stronger effect = lower value",0.989
